Assay outcomes (PubChem)
Sm TGR inh: S. mansoni TGR enzyme inhibition; Q962Y6; AID 485364; hit rate 3% among 360,000; purified TGR, DTNB reduction, TNB absorbance 405 nm; Potency, µM (doses to about 114 µM), hits mostly inhibitors; active = well fitted inhibition curve with a large enough effect; inconclusive = small, poorly fitted or top-dose-only effect; inactive = no such curve, though single readings can be large or run the other way; also: nearly all actives have a fitted effect of over 60% in size
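First, TGR (20 nM dispensed) and NADPH were mixed with compound. Second, a 15 min room-temperature incubation followed. Third, further NADPH and then DTNB were added to start the reaction. Finally, TNB absorbance was monitored kinetically.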
Cycloheximide cs: counter-screen for Shiga toxin inhibitors: cycloheximide protein synthesis inhibition | cell reporter, cycloheximide protein synthesis inhibition counterscreen | max response, % | hit rate 12% among 300,000; in the data active = max response mostly above about 13%, no sharp cut-off; inactive = mostly below about 14%; also: read at 38.3 µM for the half of the compounds with a filed dose
FMDV antiviral: antivirals against foot and mouth disease virus; FMDV antiviral cell-based qHTS; Potency, µM (highest dose often 57.9 µM), actives largely listed as inhibitors; hit rate 1.2% among 410,000; AID 1159524; calls by dose curve; tested in HEK293T cells; also: read-out not given here; nearly all actives have a fitted effect of over 45% in size
Shiga toxin inh: blocks Shiga toxin action in Vero cells; Vero cells, Shiga toxin protein synthesis inhibition reporter; hit rate 9.2% among 290,000; inhibition, % at 38.7 µM; in the data active = inhibition mostly above about 28%, no sharp cut-off; inactive = mostly below about 43%
Hits are given with their value; – = inactive; ? = inconclusive; · = no result shown; + = active, no number; [ ] = dose if it differs, or a comment. Most compounds without a hit are left out; they make up all but 12% or so of the library.

SMILES	Sm TGR inh	Cycloheximide cs	FMDV antiviral	Shiga toxin inh
Cc1nn(-c2nc3ccccc3s2)c(N)c1Sc1ccc(F)cc1	–	20.3	·	48.5
Cc1cccc(N2CCN(C(=O)c3ccc4nc(N5CCC(C)CC5)sc4c3)CC2)c1C	–	·	–	·
Cc1c2cnn(CC(=O)NC(C)C)c(=O)c2c(C)n1Cc1ccccc1Cl	–	·	–	·
Cc1ccc(C(=O)/C=C\C(=O)c2ccc(C)cc2)cc1	1.8µM	–	–	–
CCC1CCCCN1C(=O)COC(=O)c1n[nH]c2ccccc12 (stereo not drawn)	–	19.2	–	–
COc1ccc(-c2nnc(-c3cccs3)o2)cc1OC	–	51.2	–	92.2
CC(=O)c1ccc2noc(-c3ccccc3)c2c1	–	–	–	–
Cc1ccc(-c2noc(-c3ccoc3C)n2)cc1	·	49.4	–	83.3
CN(Cc1cnc2ccccn12)C(=O)c1cc(NC(=O)c2ccccc2)cc2ncn(C3CCCC3)c12	·	·	–	·
CCOc1ccc(C(=O)Nc2ccc(C(=O)OCc3cc(=O)n4nc(CC)sc4n3)cc2)cc1	–	·	–	·
O=C(CSc1nc2ccccc2o1)Nc1ccccc1	–	8.5	–	–
Cc1ccc(C(CC(=O)Nc2cc(C)cc(C)c2)N2Cc3ccccc3C2=O)cc1 (stereo not drawn)	–	·	–	·
CSc1ccc(CCNC(=O)CN2C(=O)COc3ccc(S(=O)(=O)N4CCCCCC4)cc32)cc1	–	·	–	·
CC1(C)C[C@@H]2C[C@@](C)(CN2C(=O)c2ccccc2)C1	–	–	–	–
COc1ccc(CNC(=O)c2cc3c(C)nc4ccccc4c3o2)c(OC)c1	–	–	?	–
CCOc1cc(/C=C2\COc3ccccc3C2=O)cc(Br)c1OCC(=O)N(C)C	11µM	–	10µM	–
COc1ccc(OCc2cc(C(=O)N3C[C@@H](C)O[C@@H](C)C3)no2)c(Cl)c1	–	40	–	94
CCC1CCCCN1C(=O)c1ccc2nc(Cc3ccc(OC)cc3)oc2c1 (stereo not drawn)	–	35	–	77
CCOC(=O)c1c(/N=C/c2c(O)n(-c3cccc(C)c3)c(=O)[nH]c2=O)sc2c1CCCC2	89.1µM	–	–	–
CCc1cc2cc(C)ccc2nc1SCC(=O)NNC(=O)c1ccco1	–	–	–	–
Cc1ccc(Cc2c(C)nc3nc(SCC(=O)NCCC(C)C)nn3c2C)cc1	–	·	–	·
CCOC(=O)c1cc(C)n(CC2CCC(C(=O)Nc3ccc(OC)cc3)CC2)c1C (stereo not drawn)	–	·	?	·
O=C(NC(=S)Nc1ccc(CN2CCOCC2)cc1)c1ccc(-c2cccc(Cl)c2)o1	–	–	35µM	–
O=S(=O)(c1ccccc1)c1nc(-c2ccc(F)cc2)oc1NCc1ccccc1	–	·	–	·
CCCC(=O)N=C1SC2CS(=O)(=O)CC2N1c1ccc(-c2nc3ccc(C)cc3s2)cc1 (stereo not drawn)	–	44	–	106
SMILES	Sm TGR inh	Cycloheximide cs	FMDV antiviral	Shiga toxin inh
O=C(NC1=C(Nc2ccc(F)cc2)C(=O)c2ccccc2C1=O)c1ccc(Cl)cc1	22µM	16	?	+
CCCCOC(=O)c1ccc(NC(=S)NC(=O)c2ccco2)cc1	?	–	–	–
O=C(CN1CCOCC1)Nc1ccc(OC(F)(F)F)cc1	–	21	–	–
CCOC(=O)c1cnc(NCc2ccccc2)nc1C	–	44	–	55
CN(C1=C(NC(=O)c2ccccc2)C(=O)c2ccccc2C1=O)C1CCS(=O)(=O)C1 (stereo not drawn)	?	39	10µM	75
CCN1CCN(C(=O)c2cnn(-c3ccc(F)cc3)c2-n2cccc2)CC1	–	·	–	·
Cc1c(C(=O)/C=C/N(C)C)nnn1-c1ccc(Cl)cc1Cl	–	–	–	58
CCOC(=O)C1(CCOC)CCN(Cc2nc(C(C)C)cs2)CC1	–	30	–	68
Cc1c(C(=O)NCC2(N3CCOCC3)CCCCCC2)cnn1-c1nccc(-c2ccccc2F)n1	·	·	–	·
Cc1cccc(N(CC(=O)NCCSCc2ccco2)S(=O)(=O)c2ccccc2)c1	32µM	–	–	–
COc1ccc(OCc2cc(C(=O)NC3CCOCC3)no2)c2ccccc12	?	22	–	–
O=C(Nc1ccccn1)c1ccc(Cl)c([N+](=O)[O-])c1	–	20	–	64
Cc1[nH]c2ccccc2c1C(=O)COC(=O)c1ccccc1O	·	·	–	·
O=C(CCc1ccccc1)N/N=C/c1cccc([N+](=O)[O-])c1	–	–	–	–
CCCn1c(C)cc(C(=O)COc2ncnc3sccc23)c1C	?	44	–	105
Cc1ccc(C(=O)Nc2cccc(-c3nc(CNC(=O)c4ccc5ccccc5n4)c(C)o3)c2)s1	·	·	–	·
CSc1ccccc1C(=O)C1CCCN(C(=O)c2csnn2)C1 (stereo not drawn)	–	31	–	90
O=c1c2c3c(sc2nc2n1CCCS2)CCCC3	–	42	–	–
COc1ccc(-c2nc3cnc(Nc4cccc(OC)c4)nc3n(C)c2=O)cc1	·	·	–	·
C#CCOCCOCCOCCNc1nc(N2CCN(C(=O)[C@H](CCC(=O)O)n3cc(CN)nn3)CC2)nc(N2CCN(C(=O)[C@H](CCC(=O)O)n3cc([C@@H](N)[C@H](C)CC)nn3)CC2)n1	·	·	–	·
O=c1c(Br)c(NCc2ccccc2)cnn1-c1ccc(F)cc1	–	26	–	40
